Screening results as filed in PubChem.
An excerpt weighted towards active compounds, which were near 7.9% of everything screened.
KB-V1 MDR tox: qHTS assay for MDR1-selective chemotherapeutics: Primary screen using the drug-selected MDR subline cells KB-V1. KB-V1 MDR cells viability, CellTiter-Glo, 72 h. Potency, µM (top dose mostly 46.1 µM), hits mostly cytotoxic. 400,000 compounds, 3.4% hits. AID 1347076, 2019; note: nearly all actives have a fitted effect of over 60% in size
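In this primary screen, KB-V1 cells overexpressing P-gp are incubated with library compounds (lowest to highest concentration) for 72 h at 37 degrees C before a luminescent ATP viability read.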
MCF10A rerep: A quantitative high throughput screen for small molecules that induce DNA re-replication in MCF 10a normal breast cells; MCF 10A DNA re-replication, Hoechst nuclear intensity, 48 h; Potency, µM (titrated, usually from 46.1 µM), usual class: activators; 350,000 compounds, 2.9% hits; note: nearly all actives have a fitted effect of over 50% in size
KB-3-1 tox: qHTS assay for MDR1-selective chemotherapeutics: Primary screen using the parental adenocarcinoma cell KB-3-1 | 400,000 compounds, 1.4% hits | KB-3-1 viability, CellTiter-Glo ATP luminescence, 72 h | Potency, µM (series often up to 46.1 µM), usual class: cytotoxic; note: nearly all actives have a fitted effect of over 60% in size
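Viability of parental KB-3-1 cells, measured by CellTiter-Glo luminescence, followed a 72 h incubation at 37 °C with pinned compounds in phenol-red-free DMEM containing 10% FBS.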
HT1080 IDH1KD tx: qHTS for induction of synthetic lethality in tumor cells producing 2HG: qHTS for the HT-1080-IDH1KD cell line; HT-1080 IDH1 knockdown viability, ATP luminescence, 48 h; Potency, µM (titrated, usually from 46.1 µM), most hits filed as cytotoxic; 360,000 compounds, 2% hits
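IDH1KD HT-1080 cells, 750/well, RPMI + 5% FBS; compound pinned after 2 h settling; 48 h, 37 °C; CellTiter-Glo luminescence; % activity normalised to DMSO and no-cell wells; curves fitted, classed by r2 and efficacy.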
HT1080NT lethal: qHTS for induction of synthetic lethality in tumor cells producing 2HG: qHTS for the HT-1080-NT fibrosarcoma cell line. AID 686970, 2013. Potency, µM (top dose mostly 46.1 µM), usual class: cytotoxic. HT-1080-NT fibrosarcoma viability, CellTiter-Glo ATP luminescence, 48 h. 360,000 compounds, 1.6% hits;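 note: NT is the 2HG producing partner of a matched IDH1 knockdown line; nearly all actives have a fitted effect of over 55% in size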
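Read-out is CellTiter-Glo luminescence after 10 minutes at room temperature, following 48 hours' compound treatment of HT-1080-NT cells (750 cells/well, RPMI, 5% FBS, 37 degrees C).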
SW480 rereplic: A quantitative high throughput screen for small molecules that induce DNA re-replication in SW480 colon adenocarcinoma cells | SW480 DNA re-replication, Hoechst DNA content imaging, 48 h | Potency, µM (doses to about 46.1 µM), hits mostly activators | 340,000 compounds, 1.8% hits | AID 624297, 2012; note: nearly all actives have a fitted effect of over 55% in size
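Hoechst fluorescence of nuclei (405 nm excitation, 500-530 nm emission) measured by plate-scanning imager after 48 hr compound exposure at 37 C; re-replication scored as increased number of nuclei with elevated intensity.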
Hits are given with their value; - = inactive; ? = inconclusive; . = no result shown; [ ] = remark or other dose. Calls come from the whole dose curve; as a rule, active = well fitted curve in the direction sought with a large enough effect; inconclusive = small, poorly fitted or top-dose-only effect, or another doubt; inactive = no such curve, though single readings can be large; an effect the other way counts as inactive or inconclusive.

SMILES | KB-V1 MDR tox | MCF10A rerep | KB-3-1 tox | HT1080 IDH1KD tx | HT1080NT lethal | SW480 rereplic
CCCN1CNc2c(c(=O)[nH]c(=S)n2CCc2ccccn2)C1 | . | . | . | - | - | .
COc1ccc(OC)c(NC(=O)N2CC3CCCN3c3ccccc32)c1 (stereo not given) | - | . | - | . | . | .
COc1cc(OC)c2cc(C(=O)N/N=C/c3cccc(OC)c3O)[nH]c2c1 | ? | - | ? | 9.2µM | ? | 3.26µM
Cc1cccc(C)c1Nc1c(-c2ccc(Cl)s2)nc2ncccn12 | - | . | - | . | . | .
CCS(=O)(=O)c1ncc(Cl)c(C(=O)Nc2ccc(C)cc2)n1 | - | 5.8µM | ? | 15µM | 18µM | 3.7µM
CC1(C)CC(=O)C(C=Nc2ccc(O)cc2)=C(O)C1 | - | - | - | -[9.24 µM] | ? | -
CCOc1ccccc1Nc1nc2ccc(C)cc2n2cnnc12 | ? | - | - | - | - | -
Cc1ccc(NC(=O)Cn2c(=O)n(CCC(=O)NCCc3ccccc3)c(=O)c3ccccc32)cc1 | - | . | - | . | . | .
O=C(NCc1ccccc1Cl)c1ccc(CS(=O)(=O)c2ccc(Br)cc2)o1 | - | . | - | . | . | .
CC(=O)c1c(C)[nH]c(C(=O)NCc2ccccc2Cl)c1C | 23µM | - | - | - | - | -
Cc1cccc(-n2nnnc2S(C)(=O)=O)c1 | ? | . | - | . | . | .
Cc1cc(C)cc(C(=O)Nc2cccc(NC(=O)c3ccco3)c2)c1 | ? | - | - | - | - | -
OCc1nc2ccccc2n1CC(O)Cn1ccc2ccccc21 (stereo not given) | 21µM | - | ? | -[9.24 µM] | - | -
CC(C)Oc1ccc(C(=O)CCN2CCCCC2)cc1 | - | 23.1µM | - | - | - | ?
C(=N\Nc1ncnc2ccccc12)/c1ccccc1 | ? | - | - | ? | 23µM | ?
CCOC(=O)c1ccc(NC(=O)CCNC(=O)c2ccc([N+](=O)[O-])cc2)cc1 | 14.6µM | - | - | - | - | -
CCC(=O)OCCNc1cc(Sc2nccn2C)c2nonc2c1[N+](=O)[O-] | - | ? | ? | ? | 15µM | .
Cc1cccc(NC(=O)NNC(=O)COc2ccc([N+](=O)[O-])cc2)c1C | . | - | . | - | - | -
CCOC(=O)c1c(C)[nH]c(C)c1S(=O)(=O)N(C)CC(=O)Nc1ccc(C)cc1Br | - | . | - | . | . | .
Cc1ccc(OCC(=O)N/N=C\c2c(C)n(C)c3ccccc23)c([N+](=O)[O-])c1 | ? | ? | ? | ? | - | 14.6µM
COc1ccc2[nH]c(-c3ccc(C)cc3)cc(=O)c2c1 | ? | ? | 9.2µM | 23µM | ? | ?
COc1cccc(Nc2nc3ccc(C(=O)c4ccccc4)cc3n3cnnc23)c1 | - | 9.2µM | - | - | - | 18.4µM
Cc1cccc(CCNC(=O)C2CCCN(S(=O)(=O)c3ccc4c(c3)oc(=O)n4C)C2)c1 (stereo not given) | - | . | - | . | . | .
Cc1cc(C(=O)CSc2nnnn2C)c(C)n1-c1ccc2c(c1)OCCO2 | 21µM | ? | - | - | - | -
COCCCNC(=O)C1CCN(Cc2cc3ccccc3n2Cc2cccc(Cl)c2)CC1 | - | . | - | . | . | .
SMILES | KB-V1 MDR tox | MCF10A rerep | KB-3-1 tox | HT1080 IDH1KD tx | HT1080NT lethal | SW480 rereplic
O=C(NCCC1=CCCCC1)c1c(O)nc2sccn2c1=O | 5.2µM | - | ? | - | - | -
Cc1cccc(C)c1NC(=O)CCCSc1nnc(-c2ccc(Cl)cc2)n1-c1ccccc1 | 2.9µM | ? | 4.1µM | ? | - | ?
CN(Cc1ccccc1N1CCCC1)C(=O)c1cc2cc(Cl)ccc2o1 | ? | 14.6µM | ? | - | -[9.24 µM] | -
CCN(c1cccc(C)c1)c1ncnc2c1cnn2-c1cccc(Cl)c1 | - | . | - | . | . | .
C/C(=N\NC(=O)c1ccccc1-n1cccc1)c1ccccn1 | - | . | 10.3µM | ? | ? | .
Cc1ccc(C)c(NC(=S)NNC(=O)c2sccc2C)c1 | ? | - | - | ? | 8.9µM | -
CCCCn1c(CN(C)Cc2ccccc2)nc2c1c(=O)n(C)c(=O)n2C | 2.3µM | - | ? | - | - | -
CN(C)CCNc1ncnc2c1sc1nc(-c3ccccc3)c3c(c12)CCCC3 | ? | ? | - | 18µM | 10µM | -
Cc1cccc(/C=C/c2onc(C)c2[N+](=O)[O-])n1 | ? | 7.3µM | 10µM | 6.5µM | ? | ?
CC(C)c1ccc(/C=N/n2c(COc3ccccc3)n[nH]c2=S)cc1 | ? | 20.6µM | - | - | - | -
Cn1cccc1-c1cc2n(n1)CCC(=O)N2CCCC(=O)NCc1ccc(F)cc1 | - | . | - | . | . | .
S=C(NCCc1ccccc1)N1CCC2CC1c1cc(-c3ccc4c(c3)OCO4)ccc12 (stereo not given) | - | . | - | ? | ? | .
CC1=NN(c2nc(-c3ccccc3)cs2)C(=O)C1 | - | ? | - | - | - | -
COc1ccc(CNC(=O)Cn2c(=O)n3nc(-c4cccc(F)c4)nc3c3ccccc32)cc1OC | ? | . | - | . | . | .
N#Cc1nnn2c1nc(N)c1c(Cl)cccc12 | 0.581µM | . | 1.3µM | - | - | .
Cc1ccc(NC(=O)Cc2ccccc2)cc1S(=O)(=O)N1CCOCC1 | 23.1µM | - | - | - | - | -
COc1ccc(NC(=O)c2cc3nc(-c4ccc(C)c(C)c4)cc(C(F)(F)F)n3n2)cc1 | - | . | - | . | . | .
O=C(NCc1ccco1)c1cc2nc(C3CC3)cc(C(F)(F)F)n2n1 | ? | - | - | - | - | -
O=C(Cn1c(=O)n(CCCS(=O)(=O)C2CCCCC2)c(=O)c2ccccc21)Nc1ccc(F)c(Cl)c1 | - | . | - | . | . | .
CC1(Cc2ccc(Cl)c(Cl)c2)C(=O)Nc2ccc(S(=O)(=O)NC3CCCCC3)cc21 (stereo not given) | 18µM | . | ? | ? | ? | .
O=C1S/C(=C\c2ccc(N3CCOCC3)o2)C(=O)N1Cc1c(F)cccc1Cl | - | - | - | 3.5µM | ? | -
N#Cc1cccc(-c2csc(C(O)(c3ccccc3)C(F)(F)F)n2)c1 (stereo not given) | ? | . | ? | 16.4µM | ? | .
COC(=O)C1=CN(C(C)c2ccccc2)C=C(C(=O)OC)C1c1cc(OC)c(OC)c(OC)c1 (stereo not given) | - | ? | - | - | - | 21µM
